“And” between values parts separate entries of the source, which are not always exact repeats. Equal entries are not always repeated. Among all 5,500 compounds or so, about 2,000 (36%) were called active. About 18% were inconclusive and are not listed. Cut-off read from the data, not from the text of the source: active = normalized growth mostly below about 0.91 (no sharp cut-off); inconclusive = no clear call, values can overlap the other calls; inactive = mostly above about 0.92. The list shows a part of the results.
Assay: chemical genetic growth profiling, strain panel (AID 1159580);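 note: tested at 20 µM; growth read once vehicle control cultures reached saturation at 30 °C; 1 = growth at the plate median or of vehicle wells; lower values mean less growth of the strain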
Conditions: S. cerevisiae deletion strains, growth OD

Measured: normalized growth

CC1Cc2ccccc2N1NC(=O)c1ccc(Cl)c(S(N)(=O)=O)c1 (centres undefined)
inactive: locus YAL013W, strain DEP1, stronger effect = lower value 1.01 | locus YAL021C, strain ccr4, stronger effect = lower value 1 | locus YAL026C, strain drs2, stronger effect = lower value 1 | locus YAL030W, strain snc1, stronger effect = lower value 0.998 | locus YBL061C, strain skt5, stronger effect = lower value 0.999 | locus YBR009C, strain hhf1, stronger effect = lower value 0.996 | locus YBR021W, strain FUR4, stronger effect = lower value 1.01 | locus YBR023C, strain chs3, stronger effect = lower value 1 | locus YBR171W, strain sec66, stronger effect = lower value 0.997 | locus YBR229C, strain ROT2, stronger effect = lower value 1.01 | locus YBR231C, strain swc5, stronger effect = lower value 0.978 | locus YBR279W, strain paf1, stronger effect = lower value 1 | locus YCL011C, strain gbp2, stronger effect = lower value 1.01 | locus YCL016C, strain dcc1, stronger effect = lower value 0.996 | locus YCL029C, strain bik1, stronger effect = lower value 1.01 | locus YCL061C, strain MRC1, stronger effect = lower value 1.01 | locus YCL069W, strain vba3, stronger effect = lower value 0.991 | locus YCR088W, strain abp1, stronger effect = lower value 1.01 | locus YDL005C, strain med2, stronger effect = lower value 0.999 | locus YDL035C, strain GPR1, stronger effect = lower value 1.02 | locus YDL040C, strain nat1, stronger effect = lower value 0.997 | locus YDL074C, strain BRE1, stronger effect = lower value 1.02 | locus YDL101C, strain DUN1, stronger effect = lower value 1.01 | locus YDL134C, strain PPH21, stronger effect = lower value 1.03 | locus YDL185W, strain tfp1, stronger effect = lower value 0.989 | locus YDL192W, strain arf1, stronger effect = lower value 0.999 | locus YDR001C, strain nth1, stronger effect = lower value 1 | locus YDR069C, strain doa4, stronger effect = lower value 1 | locus YDR101C, strain arx1, stronger effect = lower value 1.02 | locus YDR137W, strain rgp1, stronger effect = lower value 1.01 | locus YDR159W, strain sac3, stronger effect = lower value 0.992 | locus YDR162C, strain NBP2, stronger effect = lower value 1.01 | locus YDR195W, strain ref2 0.979 | locus YDR297W, strain sur2, stronger effect = lower value 0.998 | locus YDR318W, strain mcm21, stronger effect = lower value 0.991 | locus YDR334W, strain swr1, stronger effect = lower value 1.01 | locus YDR335W, strain msn5, stronger effect = lower value 1 | locus YDR388W, stronger effect = lower value 1 | locus YDR392W, strain spt3, stronger effect = lower value 0.973 | locus YDR502C, strain sam2, stronger effect = lower value 1 | locus YEL003W, strain gim4, stronger effect = lower value 1 | locus YEL037C, strain rad23, stronger effect = lower value 1 | locus YEL061C, strain CIN8 (second series), stronger effect = lower value 0.999 | locus YEL061C, strain CIN8, stronger effect = lower value 1.01 | locus YER015W, strain faa2, stronger effect = lower value 1.01 | locus YER016W, strain bim1, stronger effect = lower value 0.995 | locus YER110C, stronger effect = lower value 0.996 | locus YER111C, strain swi4, stronger effect = lower value 1 | locus YER155C, strain BEM2 (second series), stronger effect = lower value 1.01 | locus YER155C, strain BEM2, stronger effect = lower value 1.01 | locus YER167W, strain BCK2, stronger effect = lower value 1.01 | locus YFR010W, strain ubp6, stronger effect = lower value 1 | locus YGL078C, strain dbp3, stronger effect = lower value 1 | locus YGL086W, strain mad1, stronger effect = lower value 1.01 | locus YGL167C, strain pmr1, stronger effect = lower value 1 | locus YGL173C, strain kem1, stronger effect = lower value 1.01 | locus YGL227W, strain vid30, stronger effect = lower value 0.999 | locus YGL240W, strain doc1, stronger effect = lower value 0.996 | locus YGL248W, strain PDE1, stronger effect = lower value 1.01 | locus YGL253W, strain hxk2, stronger effect = lower value 0.993 | locus YGR078C, strain PAC10, stronger effect = lower value 1.01 | locus YGR135W, strain pre9, stronger effect = lower value 0.972 | locus YGR229C, strain SMI1, stronger effect = lower value 1.02 | locus YGR252W, strain gcn5, stronger effect = lower value 0.938 | locus YHR013C, strain ard1, stronger effect = lower value 1.02 | locus YHR027C, strain rpn1, stronger effect = lower value 1.01 | locus YHR030C, strain SLT2, stronger effect = lower value 1 and 0.987 | locus YHR079C, strain IRE1 (second series), stronger effect = lower value 0.994 | locus YHR079C, strain IRE1, stronger effect = lower value 0.989 | locus YHR094C, strain hxt1, stronger effect = lower value 0.993 | locus YHR129C, strain ARP1, stronger effect = lower value 1.01 | locus YHR142W, strain chs7, stronger effect = lower value 0.994 | locus YHR200W, strain rpn10, stronger effect = lower value 1.01 | locus YIL066C, strain RNR3, stronger effect = lower value 1.02 | locus YIL073C, strain SPO22, stronger effect = lower value 0.991 | locus YIL125W, strain kgd1, stronger effect = lower value 0.995 | locus YIR030C, strain dcg1, stronger effect = lower value 1 | locus YJL092W, strain hpr5, stronger effect = lower value 0.994 | locus YJL095W, strain BCK1 (second series), stronger effect = lower value 1 | locus YJL095W, strain BCK1, stronger effect = lower value 1.01 and 0.979 | locus YJL115W, strain asf1, stronger effect = lower value 1 | locus YJL129C, strain trk1, stronger effect = lower value 0.989 | locus YJL134W, strain LCB3, stronger effect = lower value 1.01 | locus YJL154C, strain vps35, stronger effect = lower value 1 | locus YJL164C, strain tpk1, stronger effect = lower value 0.998 | locus YJL166W, strain qcr8, stronger effect = lower value 0.997 | locus YJL168C, strain set2, stronger effect = lower value 1 | locus YJL187C, strain SWE1 (second series), stronger effect = lower value 1.01 | locus YJL187C, strain SWE1, stronger effect = lower value 0.999

Reference: PubChem BioAssay AID1159580 (chemical genetic matrix, 2015)
